Assay results as given in PubChem BioAssay AID1224854 (National Center for Advancing Translational Sciences (NCATS), 2016).
Inconclusive results are not listed. The source made the active and inactive calls. Calls follow the shape of the dose curve; as a rule, active = well fitted activation curve with a large enough effect; inconclusive = small, poorly fitted or top-dose-only effect; inactive = flat fitted curve, though single readings scatter.

Experiment: Cell viability assay for measurement of the protective activity of small molecules against cell death caused by Zika virus infection in human astrocytoma cells
Details: SNB-19 Zika virus cytoprotection, ATP luminescence, 72 h; series mostly up to 46.1 µM; protection from virus-induced cell death: at the top concentration
Text: National Center for Advancing Translational Sciences [NCATS] Johns Hopkins University School of Medicine Florida State University Assay Overview: Zika virus infection causes cell death in certain cell types including human neural progenitor cells (hNPCs), astrocytes, and astrocytoma cell line (SNB-19). This cell viability assay measures the ATP content (level) in human astrocytoma cells (SNB-19) using a luminescence readout that is proportional to viable cell numbers. Decrease in the luminescence signal after Zika virus infection indicates the cell death caused by Zika virus. Small molecule inhibitors […] the decreased luminescence signal after Zika virus infection, indicating the protective effect of that small molecule on the cell death caused by Zika virus infection. This observed protective effect of small molecules against Zika virus induced cell death may result from inhibition of virus replication or cellular response to the virus infection.
Assay Protocol Summary: The medium for SNB-19 cells is composed of RPMI 1640 (ATCC, Cat.# 30-2001), 10% fetal bovine serum (FBS) (GE healthcare Life Sciences, Cat.# SH30071.03), and 1% Pen/Strep (Gibco, Cat.# 15140-122). The ATP content assay kit (PerkinElmer, Cat.# 6016731) was used to determine cell viability. The reagent was reconstituted and prepared as described by the manufacturer. Cells were seeded in 384- or 1536-well assay plates and cultured at 37 C with 5% CO2 for 16 to 20 hours. The typical cell seeding density in the 1536-well plate assay is 250 cells/well in 3ul medium for SNB-19 cells in tissue culture treated plates. Compounds were added to cells and incubated for one hour before addition of ZIKV solution to cells (2 FFU/cell). After incubation at 37 C with 5% CO2 for 72 hours, the reagent mixture of the ATP content assay kit was added to each well, followed by incubation at room temperature for 10 minutes. The luminescence intensity of the assay plates was measured using a ViewLux plate reader (PerkinElmer). […] The percentage inhibitions of the decreased cell viability by small molecule inhibitors were then calculated.

| Structure (SMILES) | Potency | protection from virus-induced cell death |
| --- | --- | --- |
| COc1cc2nc(-c3ccc(N4CCN(C)CC4)cc3)nc(NCCN3CCOCC3)c2cc1OC | 1950 nM (active) |  |
| CCCSc1ccc2nc(NC(=O)OC)[nH]c2c1 |  | 1.59% (inactive) |
| O=C(Nc1ccc(C(=O)O)c(O)c1)c1ccccc1 |  | 12.3% (inactive) |
| CCCCC1C(=O)N(c2ccccc2)N(c2ccc(O)cc2)C1=O (stereo not given) | 19500 nM (active) |  |
| O=C(O)c1ccccc1Nc1cccc(C(F)(F)F)c1 |  | -13.1% (inactive) |
| COc1cc2nc(N3CCN(C(=O)C4CCCO4)CC3)nc(N)c2cc1OC (stereo not given) |  | -1.91% (inactive) |
| Nc1ncnc2c1ncn2[C@@H]1O[C@@H](CO)[C@H](O)[C@H]1O |  | 1.36% [at 23.8 µM] (inactive) |
| C[C@H](NC(=O)C(=O)Nc1ccccc1C(C)(C)C)C(=O)N[C@@H](CC(=O)O)C(=O)COc1c(F)c(F)cc(F)c1F | 489 nM (active) |  |
| O=c1cc(-c2ccccc2)oc2cc(O)cc(O)c12 |  | -4.33% (inactive) |
| COc1ccc(-c2coc3cc(O)ccc3c2=O)cc1 |  | -7.12% (inactive) |
| CO[C@H]1C(=O)[C@]2(C)[C@@H](OC)C[C@H]3OC[C@@]3(OC(C)=O)[C@H]2[C@H](OC(=O)c2ccccc2)[C@]2(O)C[C@H](OC(=O)[C@H](O)[C@@H](NC(=O)OC(C)(C)C)c3ccccc3)C(C)=C1C2(C)C |  | -12.5% (inactive) |
| Oc1ccc(/C=C/c2cc(O)cc(O)c2)cc1 |  | -18.6% (inactive) |
| O=c1c(-c2ccc(O)cc2)coc2cc(OC3O[C@H](CO)[C@H](O)[C@H](O)[C@H]3O)cc(O)c12 (stereo not given in full) |  | 8.55% (inactive) |
| O=C(Nc1ccc([N+](=O)[O-])cc1Cl)c1cc(Cl)ccc1O | 1550 nM (active) |  |
| CC(C(=O)O)c1ccc(-c2ccccc2)c(F)c1 (stereo not given) |  | -3.91% (inactive) |
| NC(N)=NN=C(/C=C/c1ccc([N+](=O)[O-])o1)/C=C/c1ccc([N+](=O)[O-])o1 |  | -21.8% (inactive) |
| COc1cccc2c1C(=O)c1c(O)c3c(c(O)c1C2=O)C[C@@](O)(C(=O)CO)C[C@@H]3O[C@H]1C[C@H](N)[C@H](O[C@@H]2CCCCO2)[C@H](C)O1 |  | -20.3% (inactive) |
| C[C@@H](O[C@H]1OCCN(Cc2n[nH]c(=O)[nH]2)[C@@H]1c1ccc(F)cc1)c1cc(C(F)(F)F)cc(C(F)(F)F)c1 |  | 2.59% (inactive) |
| O=c1c2ccccc2nc2n1CCc1c-2[nH]c2ccccc12 |  | -7.42% (inactive) |
| CNC1[C@H](O)C(O[C@@H]2C(O)C(O[C@H]3O[C@H]([C@@H](C)NC)CC[C@H]3N)[C@@H](N)C[C@H]2N)OC[C@]1(C)O (stereo not given in full) |  | 4.71% (inactive) |

| Structure (SMILES) | Potency | protection from virus-induced cell death |
| --- | --- | --- |
| Cc1cc(O)c2ccccc2c1O |  | -17.9% (inactive) |
| Nc1ccc(-c2ccc3ccccc3n2)cc1 |  | -18.9% (inactive) |
| Cc1cc(O)c2c(c1)C(=O)c1cc(O)cc(O)c1C2=O |  | 7.3% (inactive) |
| COc1cccc(-c2cc(=O)c3ccccc3o2)c1N |  | -13.9% (inactive) |
| CCCCCCOc1ccccc1C(N)=O |  | 0.0427% (inactive) |
| Nc1ccc(O)c(C(=O)O)c1 |  | -6.75% (inactive) |
| Cc1ccc(O)c(-n2nc3ccccc3n2)c1 |  | -2.26% (inactive) |
| Nc1c(S(=O)(=O)O)cc(Nc2ccc(Nc3nc(Cl)nc(Nc4ccc(S(=O)(=O)O)cc4)n3)c(S(=O)(=O)O)c2)c2c1C(=O)c1ccccc1C2=O |  | -1.96% (inactive) |
| O=C(Nc1cc2cc[nH]c2cn1)c1ccccc1 |  | -20.2% (inactive) |
| Cc1cccc(C#Cc2ccccc2)n1 |  | -5.24% (inactive) |
| O=C(O)CCC(=O)c1ccc(-c2ccccc2)cc1 |  | -4.58% (inactive) |
| CC(=NNC(=S)N1CCC1)c1ccccn1 | 690 nM (active) |  |
| c1ccc2[nH]c(-c3cscn3)nc2c1 |  | -1.36% (inactive) |
| Cc1cccc(/C=C/c2ccccc2)n1 |  | -0.0925% (inactive) |
| Cc1ccc2c(n1)Oc1ccc(C(C)C(=O)OCC(=O)N(C)C)cc1C2 (stereo not given) |  | -4.14% (inactive) |
| CCC(C(=O)O)c1ccc(N2Cc3ccccc3C2=O)cc1 (stereo not given) |  | -4.15% (inactive) |
| CC(=O)OC(C)OC(=O)C(C)c1ccc(-c2ccccc2)c(F)c1 (stereo not given) |  | 8.66% (inactive) |
| O=C1c2ccccc2C(=O)c2c1ccc(O)c2O |  | 1.15% (inactive) |
| COc1ccc(-c2cc(=S)ss2)cc1 |  | -5.82% (inactive) |
| O=C(Oc1ccccc1)c1cccc(C(=O)Oc2ccccc2)c1 |  | 3.11% [at 96.3 µM] (inactive) |
